A549 tox: Nrf2 qHTS screen for inhibitors: counterscreen for cytotoxicity; A549 ARE-Fluc cells, CellTiter-Fluor viability, 18-24 h; Potency, µM (highest dose often 46 µM), inactives show at the top dose activity change, negative = cytotoxicity, hits mostly inhibitors; actives 0.16% (n = 390,000); AID 504648, 2011; also: % is scaled to controls: 0 for no effect and ±100 for the full control effect
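A549 ARE-Fluc cells in 5% FBS OPTI-MEM, 5000 cells/well, rested 2 h then exposed to compounds in concentration-response for 18-24 h at 37 °C. Viability by CellTiter-Fluor fluorescence (Ex 405/Em 525) after 30 min; luciferase luminescence (BugLite, 15 min, RT) read afterwards.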
Nrf2 inh: Nrf2 qHTS screen for inhibitors. A549 ARE-Fluc reporter, luciferase luminescence, 18-24 h. Potency, µM (top dose mostly 46 µM), for inactives: at the top dose activity change, negative = inhibition, usual class: inhibitors. actives 2.1% (n = 360,000); also: % is scaled to controls: 0 for no effect and ±100 for the full control effect; nearly all actives have a fitted effect of over 60% in size
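A549 ARE_Fluc cells, 5000/well, 5% FBS OPTI-MEM; compounds in dose-response, 18-24 h at 37 °C/5% CO2; CellTiter-Fluor viability read (Ex 405/Em 525), then BugLite luciferase luminescence = Nrf2 activity.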
ELG1 DNA repair: qHTS screen for small molecules that inhibit ELG1-dependent DNA repair in human embryonic kidney (HEK293T) cells expressing luciferase-tagged ELG1 | HEK293T ELG1-luciferase reporter, luminescence, 16 h; DNA damage induced by 5-fluorouridine | Potency, µM (highest dose often 46.1 µM), for inactives: at the top dose activity change, negative = inhibition, hits mostly inhibitors | actives 2.3% (n = 330,000) | AID 504467, 2011; also: % is scaled to controls: 0 for no effect and ±100 for the full control effect; nearly all actives have a fitted effect of over 55% in size
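Overnight (16 hr) co-exposure of 2,000 cells/well to 5-fluorouridine and compound at 37 °C preceded detection. Luciferase was quantified via ONE-Glo luminescence; loss of signal denotes inhibition.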
Nrf2 activator: qHTS of Nrf2 Activators; AREc32 ARE-luciferase reporter (MCF7-derived line), luminescence, 24 h; Potency, µM (titrated, usually from 46.1 µM), for the others: at the top dose activation, actives largely listed as activators; actives 0.31% (n = 410,000); AID 624171, 2012; also: % of control where 0% means no effect; nearly all actives have a fitted effect of over 65% in size
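Nrf2 activation is followed as ARE-luciferase induction in the AREc32 line after one day of compound treatment; luminescence is read with Steady-Glo.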
Active calls of the source: *; ? = inconclusive; / = not tested or not shown; [ ] = remark or other dose. An excerpt weighted towards active compounds, which were near 3.7% of everything screened. Calls follow the shape of the dose curve; as a rule, active = well fitted curve in the direction sought with a large enough effect; inconclusive = small, poorly fitted or top-dose-only effect, or another doubt; inactive = no such curve, though single readings can be large; an effect the other way counts as inactive or inconclusive. Potency is read from the fitted curve at half-maximal effect.

SMILES	A549 tox	Nrf2 inh	ELG1 DNA repair	Nrf2 activator
COc1ccc2c(c1)c1ncnc(N3CCN(Cc4ccc5c(c4)OCO5)CC3)c1n2C	/	/	16µM*	/
O=C(OCC1CCCO1)c1ccc2c(c1)N(Cc1c(F)cccc1Cl)C(=O)c1ccccc1S2(=O)=O (stereo not given)	-7%	3%	/	0%
Cc1ccc(C(=O)N/N=C/c2cn(Cc3ccccc3)c3ccccc23)cn1	-2%	?	6.5µM*	11%
CC1CCN(c2ncnc3c2cnn3Cc2ccc(Cl)cc2)CC1	-7%	?	?	2%
COc1ccc(-n2ncc3c(SCC(=O)N4CCN(c5ccccc5OC)CC4)ncnc32)cc1	18%	-5%	16µM*	4%
CCOc1ccccc1N(CC)C(=O)c1nn(C)c2c1CSc1ccccc1-2	-1%	?	9.2µM*	0%
CC(=O)O[C@]1(C(C)=O)CC[C@H]2[C@@H]3C[C@H](C)C4=CC(=O)CC[C@]4(C)[C@H]3CC[C@@]21C	-14%	0.26µM*	-4%	1%
CC(C)(C)c1ccc(C(=O)Nc2ccc(N3CCOCC3)cc2)cc1	-5%	?	18µM*	0%
CCCC1(C(=O)OCC)NC(c2ccc(OC)cc2OC)C2C(=O)N(c3ccccc3)C(=O)C21 (stereo not given)	-10%	/	12µM*	3%
COc1cc(OCc2ccc(C)cc2)ccc1CNC[C@H]1O[C@@H](n2cnc(C(N)=O)n2)[C@H](O)[C@@H]1O	1%	5%	/	3%
Cc1nn(C)c(C)c1NS(=O)(=O)c1ccc(N2CCCC2=O)cc1	-14%	15µM*	?	0%
O=C1/C(=C/c2ccncc2)Oc2cc(OS(=O)(=O)c3ccccc3)ccc21	-2%	3%	?	0%
N#C/C(=C\c1cn(CCOc2ccccc2)c2ccccc12)C(=O)NCC1CCCO1 (stereo not given)	-1%	-21%	?	2%
CCc1ccc(NC(=O)Cn2c(=O)n(Cc3ccc4c(c3)OCO4)c(=O)c3oc4ccccc4c32)cc1	-1%	-6%	/	-1%
c1coc(-c2nc3nc4ccccc4nc3n2-c2ccc3c(c2)OCCO3)c1	-8%	-14%	16µM*	0%
O=C(O)CC1(CC(=O)Nc2cc(C(F)(F)F)cc(C(F)(F)F)c2)CCCCC1	-6%	23µM*	?	3%
Cc1ccc(-c2nnc(NC(=O)c3ccc([N+](=O)[O-])o3)o2)c(C)c1	?	?	-16%	7.1µM*
C=CCn1c(-c2ccc(Cl)cc2)cnc1SC(C)C(=O)NC(N)=O (stereo not given)	4%	-15%	-20%	4%
O=C(Nc1cccc(C(F)(F)F)c1)C1CCN(S(=O)(=O)c2cccnc2)CC1	-4%	7%	-6%	4%
COc1ccc(C2NC(=O)c3ccccc3N2)cc1COc1ccc(NC(C)=O)cc1 (stereo not given)	1%	9%	/	/
COc1c(C)cc(C(=O)C2CCCN(Cc3ccc(Oc4ncccn4)cc3)C2)cc1C (stereo not given)	1%	10%	18µM*	4%
COc1ccc(N2CCN(C(=O)Nc3cccc(C(F)(F)F)c3)CC2)cc1	-18%	21µM*	?	0%
N#Cc1c(NC(=O)c2ccccc2)sc2c1CCCCC2	-7%	?	?	3%
COc1ccc(C(O)(C2CCCCC2)C(CN2CCOCC2)c2ccccc2)cc1 (stereo not given)	-16%	21µM*	?	0%
CC(C)Cn1c(N)c(C(=O)COC(=O)c2cccc(Cl)c2)c(=O)n(C)c1=O	-13%	?	21µM*	3%
SMILES	A549 tox	Nrf2 inh	ELG1 DNA repair	Nrf2 activator
O=C(Cc1ccc(S(=O)(=O)N2CCOCC2)s1)Nc1ccc(S(=O)(=O)N2CCCCC2)cc1	-2%	21µM*	?	6%
O=C(c1ccc(N2CCCC2=O)cc1)N1CCN(c2ccccc2O)CC1	1%	-22%	18µM*	-1%
O=C(Nc1ccc(Cl)c(Cl)c1)Nc1ccc(N2CCCC2)c(S(=O)(=O)Nc2ccccc2Cl)c1	?	13µM*	?	0%
CC(C)c1ccc(/C=N/Nc2cc(N3CCOCC3)nc(N3CCOCC3)n2)cc1	1%	1%	?	1%
CCOC(=O)CSc1nc2c(sc(=S)n2-c2ccccc2)c(=O)[nH]1	-4%	-27%	-3%	0%
COc1cc2c(cc1OC)CN(C(=O)CCCOc1ccc(Cl)cc1Cl)CC2	-20%	18µM*	?	1%
COc1cc(OC)c(N(C)S(=O)(=O)c2cccc(C(=O)OCC(=O)c3c[nH]c4ccccc34)c2)cc1Cl	-11%	-19%	21µM*	4%
CC(=NNC(=S)Nc1ccccc1)c1ccccn1	/	/	/	4%
CCOC(=O)CSc1nc2c(sc(=S)n2-c2ccc(OCC)cc2)c(=O)[nH]1	-3%	-26%	21µM*	0%
CCCCCN(C(=O)CCC(=O)OC(C)C(=O)Nc1cccc(C#N)c1)c1c(N)n(CCCC)c(=O)[nH]c1=O (stereo not given)	-7%	-11%	-3%	0%
COc1ccc(C)cc1NC(=O)NCCn1nnc2cc(S(=O)(=O)N(C)C)ccc21	0%	/	/	-1%
Cc1cc(N2CCN(S(=O)(=O)c3ccccc3)CC2)c2ccccc2n1	-17%	21µM*	?	0%
Cn1c(C(=O)N2CCN(c3cccc(C(F)(F)F)c3)CC2)cc2sccc21	-29%	26µM*	?	0%
O=C(Nc1ccc(N2CCN(C(=O)c3ccccc3)CC2)c(Cl)c1)c1ccco1	0%	?	12µM*	-1%
CC(=O)Nc1cc2nc(C)n(Cc3ccc([N+](=O)[O-])cc3)c2nc1C	2%	-11%	4%	0%
CCOC(=O)Cc1csc(NC(=O)CCc2ccc(S(=O)(=O)N3CCOCC3)cc2)n1	1%	-12%	12µM*	1%
O=C(Cn1cnc2c(NCc3ccccc3)ncnc21)NCCCN1CCCC1=O	-12%	12%	7%	-1%
CN(CCc1ccccc1)C(=O)c1cccc(NC(=O)Cc2cccc(NC(=O)C3CCCN(C(=O)c4ccccc4)C3)c2)c1 (stereo not given)	-11%	26µM*	/	3%
CCCCC1=CC2=CC(=O)C(C)(OC(=O)c3cnc4ccccc4n3)C(=O)C2=CO1 (stereo not given)	/	/	7%	/
O=c1[nH]nnc2sc3c(c12)CCCC3	4%	-28%	13µM*	0%
C=CCC1(/C=N/O)CCOC(C)(C)C1 (stereo not given)	0%	9%	4%	0%
C#CCSc1nc(-c2ccccc2)cc(C(F)(F)F)c1C#N	2%	-16%	6%	8.9µM*
COc1ccc(CCNC(=O)c2cc(-c3ccc(Cl)cc3)on2)cc1OC	-5%	-6%	/	-1%
CN(Cc1ccc(Cl)s1)C(=O)CN1C(=O)N(C)C2(CCCCC2)C1=O	3%	8%	?	1%
COC(=O)c1cc(C)sc1NC(=O)CN1CCN(C(=O)c2ccco2)CC1	7%	3%	21µM*	0%
COc1ccc(C(=O)N2CCc3cc(OC)c(OC)cc3C2c2ccc(OC)c(OC)c2)cc1 (stereo not given)	6%	-27%	-10%	8%

Screens deposited in PubChem BioAssay by National Center for Advancing Translational Sciences (NCATS).
